Data taken from PubChem BioAssay (NCI).
About 79,000 compounds went through this panel and 15% of them were active in at least one assay; those are over-represented in the sample as a whole. A number with no mark means an inactive call. Activity calls are given as the source filed them. Rule as the data show it: active = growth inhibition above about 70%; inactive = the rest.

Columns and labels:
[1] = NCI Yeast Anticancer Drug Screen. Data for the rad50 strain (AID 155);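 also: 0% = growth of vehicle-only cultures of the same strain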; settings: S. cerevisiae rad50 strain growth inhibition, active compounds read high
Outline: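 DNA repair mutant yeast, compound exposure, growth read-out; inhibition is taken relative to vehicle.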

[2] = NCI Yeast Anticancer Drug Screen. Data for the mec2-1 strain (AID 157); settings: S. cerevisiae mec2-1 strain, active compounds read high
Outline: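 Test agents were screened against the mec2-1 yeast strain, with defined DNA repair or cell cycle alteration. Growth was scored as inhibition against vehicle-only controls.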

[3] = NCI Yeast Anticancer Drug Screen. Data for the sgs1 mgt1 strain (AID 161);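 also: 0% = growth of cultures given vehicle only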; settings: S. cerevisiae sgs1 mgt1 strain, active compounds read high
Outline: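 Inhibition of yeast growth, normalised to vehicle-treated controls, is reported for a strain bearing genetic alterations in DNA damage repair.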

[4] = NCI Yeast Anticancer Drug Screen. Data for the cln2 rad14 strain (AID 165);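 also: 0% = growth equal to vehicle treated cultures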; settings: S. cerevisiae cln2 rad14 strain, active compounds read high
Outline: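 Growth of compound-exposed yeast (cln2 rad14 genotype) measured and expressed as inhibition relative to vehicle.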

[5] = NCI Yeast Anticancer Drug Screen. Data for the bub3 strain (AID 167); settings: S. cerevisiae bub3 mutant strain, active compounds read high
Outline: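 In this screen, a yeast mutant lacking normal mitotic checkpoint function is challenged with compound. Relative growth versus vehicle gives the inhibition value.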

[6] = NCI Yeast Anticancer Drug Screen. Data for the mlh1 rad18 strain (AID 175); settings: S. cerevisiae mlh1 rad18 strain growth inhibition, active compounds read high
Outline: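 In this whole-cell yeast screen, a strain with altered DNA damage repair is challenged with compound, and its growth is measured against matched vehicle-treated controls.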

[7] = at 5.0 µM (retest, dose inferred, filed as 0.5)
[8] = at 50.0 µM (retest, dose inferred, filed as 5.0)

SMILES	growth inhibition [1, 7]	growth inhibition [1, 8]	growth inhibition ([1]; at 50.0 µM)	growth inhibition [2, 7]	growth inhibition [2, 8]	growth inhibition ([2]; at 50.0 µM)	growth inhibition [3, 7]	growth inhibition [3, 8]	growth inhibition ([3]; at 50.0 µM)	growth inhibition [4, 7]	growth inhibition [4, 8]	growth inhibition ([4]; at 50.0 µM)	growth inhibition [5, 7]	growth inhibition [5, 8]	growth inhibition ([5]; at 50.0 µM)	growth inhibition [6, 7]	growth inhibition [6, 8]	growth inhibition ([6]; at 50.0 µM)
Oc1ccc(CNC2CCCCC2)cc1	-4%	4%	70.8% (active)	-13%	-20%	31.2%	-5%	10%	79.8% (active)	-2%	-11%	50.5%	-14%	-20%	37.4%	1%	-25%	46.9%
COC(=O)C(=C(c1ccccc1)c1ccccc1)c1ccccc1	3%	-1%	25.8%	0%	4%	23.1%	4%	-1%	52%	0%	4%	43.1%	-2%	-3%	89.6% (active)	-3%	7%	35.6%
Oc1c(Cl)cc(Cl)cc1Br	-4%	83% (active)	90.2% (active)	5%	96% (active)	97.4% (active)	3%	72% (active)	96.7% (active)	0%	91% (active)	54.5%	-7%	78% (active)	84.7% (active)	-2%	91% (active)	88.1% (active)
CC(C)[C@@H]1CC[C@@H](C)C[C@H]1OC(=O)NN	-8%	72% (active)	89.5% (active)	-30%	53%	90.3% (active)	-8%	70% (active)	91.2% (active)	1%	-2%	59.6%	6%	84% (active)	80.5% (active)	-6%	68%	95.3% (active)
CCCN(CCC)C(=S)N/N=C/c1cccc(C)n1	-8%	100% (active)	90.3% (active)	-33%	99% (active)	93.2% (active)	-40%	98% (active)	92.8% (active)	-9%	100% (active)	93.1% (active)	-32%	100% (active)	92.5% (active)	-8%	99% (active)	89.7% (active)
CCCC(O)[C@@]1(CC)CC(C)C(O)(C2(C)C[C@H](C)[C@@H](C(CC)C(=O)C(C)[C@@H](O)[C@H](C)C3OC(O)(C(CC)C(=O)O)[C@@H](C)C(O)C3CC)O2)O1 (some centres not stated)	-9%	-13%	14.7%	-27%	-13%	23.1%	-9%	-6%	23.3%	0%	28%	29.3%	-10%	-14%	25.9%	-10%	-8%	85.9% (active)
CC(C)CCCOC(=O)c1cc([N+](=O)[O-])cc([N+](=O)[O-])c1	12%	30%	67.8%	2%	27%	53.1%	5%	51%	96% (active)	3%	25%	54.2%	0%	24%	72.6% (active)	3%	70% (active)	93.8% (active)
COc1ccccc1NC(=O)C1=C(C)NC(C)=C(C(=O)Nc2ccccc2OC)C1c1ccccc1[N+](=O)[O-]	13%	13%	68%	4%	4%	69.1%	2%	2%	60.9%	0%	0%	12%	5%	5%	65.7%	13%	13%	48.4%
C[N+]1=C(/C=C\c2ccc(O)c3ccccc23)C(C)(C)c2ccccc21	-2%	82% (active)	40.5%	3%	89% (active)	50.2%	-2%	92% (active)	36%	-4%	83% (active)	54.9%	15%	82% (active)	38.5%	28%	82% (active)	43.7%
